Laboratory results from PubChem BioAssay (NCATS).
Records with an inconclusive call do not appear. Where a structure was tested more than once in an assay, its records may differ in their call. Activity calls are given as the source filed them. Calls follow the shape of the dose curve; as a rule, active = well fitted curve in the direction sought with a large enough effect; inconclusive = small, poorly fitted or top-dose-only effect, or another doubt; inactive = no such curve, though single readings can be large; an effect the other way counts as inactive or inconclusive.

Key:
HaCat [1] = test: Cytotoxic Profiling of Annotated Libraries Using Quantitative High-Throughput Screening (AID 1296008); conditions: Five cell lines viability, CellTiter-Glo ATP luminescence, 48-72 h; max response: active compounds read low; also: nearly all actives have a fitted effect of over 60% in size; also: potency is read from the fitted curve at half-maximal effect; as to max response: % is scaled to controls: 0 for no effect and ±100 for the full control effect
In short: (§1)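 Cells exposed to compounds for 48 or 72 hr at 37 degrees Celsius. Viability read as ATP-coupled luminescence with CellTiter-Glo after 10 min at room temperature.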

KB-3-1 = test: as above; conditions: Five cell lines viability, CellTiter-Glo ATP luminescence, 48-72 h; max response: active compounds read low
In short: as §1

NIH3T3 [2] = test: as above; conditions: Five cell lines viability, CellTiter-Glo ATP luminescence, 48-72 h; max response: active compounds read low
In short: as §1

HACAT [3] = test: qHTS assay to identify novel small-molecules to repurpose for Merkel cell carcinoma treatment (AID 1296009); conditions: MCC and control cell lines, CellTiter-Glo viability, 72 h; series mostly up to 44.8 µM; also: nearly all actives have a fitted effect of over 60% in size
In short: (§2)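 CellTiter-Glo luminescence after 72 hr compound exposure at 37 degree celsius gave cell viability. Libraries NPC and MIPE were run as 8- and 11-point dose responses; RLUs normalized to DMSO (negative) and no-cell (cytotoxicity) controls.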

C33A = test: Primary qHTS to identify gynecologic anti-cancer compounds using libraries of approved drugs and bioactive compounds (AID 1345084); conditions: Gynecologic cancer cell panel viability, ATPlite luminescence, 48 h; series mostly up to 57.5 µM; also: nearly all actives have a fitted effect of over 55% in size; also: potency is read from the fitted curve at half-maximal effect; as to activity change, negative = cytotoxicity: % is scaled to controls: 0 for no effect and ±100 for the full control effect
In short: (§3)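 Five-concentration response, 48 h; readout is ATP-driven luciferase luminescence.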

CAOV3 = test: as above; conditions: Gynecologic cancer cell panel viability, ATPlite luminescence, 48 h; series mostly up to 57.5 µM
In short: as §3

CASKI = test: as above; conditions: Gynecologic cancer cell panel viability, ATPlite luminescence, 48 h; series mostly up to 57.5 µM
In short: as §3

Es-2 = test: as above; conditions: Gynecologic cancer cell panel viability, ATPlite luminescence, 48 h; series mostly up to 57.5 µM
In short: as §3

HeLa = test: as above; conditions: Gynecologic cancer cell panel viability, ATPlite luminescence, 48 h; series mostly up to 57.5 µM
In short: as §3

Hek293T = test: as above; conditions: Gynecologic cancer cell panel viability, ATPlite luminescence, 48 h, control line for the selectivity index; series mostly up to 57.5 µM
In short: as §3

JEG-3 = test: as above; conditions: Gynecologic cancer cell panel viability, ATPlite luminescence, 48 h; series mostly up to 57.5 µM
In short: as §3

OV90 = test: as above; conditions: Gynecologic cancer cell panel viability, ATPlite luminescence, 48 h; series mostly up to 57.5 µM
In short: as §3

NIH3T3 [4] = test: qHTS assay to identify novel small-molecules to repurpose for Merkel cell carcinoma treatment (AID 1296009); conditions: MCC and control cell lines, CellTiter-Glo viability, 72 h; at 44.8 µM (top of the series) unless noted; also: nearly all actives have a fitted effect of over 60% in size
In short: as §2

C[C@@H]1CCN(C(=O)N2CCCC2)C[C@@H]1N(C)c1ncnc2[nH]ccc12
inactive: outcome (HaCat [1]) | max response (KB-3-1) 6.14% | max response (NIH3T3 [2]) -9.02% | Potency (HACAT [3]) | Potency (C33A) | Potency (CAOV3) | Potency (CASKI) | Potency (Es-2) | Potency (HeLa) | Potency (Hek293T) | Potency (JEG-3) | Potency (OV90)

CCC(C)/C=C(C)/C=C/c1cc2c(cn1)C(=O)C(C)(OC(C)=O)C(O)=C2Cl (configuration not stated)
inactive: outcome (HaCat [1]) | outcome (KB-3-1) | outcome (NIH3T3 [2]) | Potency (HACAT [3]) | outcome (NIH3T3 [4]) | Potency (C33A) | Potency (CAOV3) | Potency (CASKI) | Potency (Es-2) | Potency (HeLa) | Potency (Hek293T) | Potency (JEG-3)

CC1OC(OC2C(C)OC(OC3C(O)C(CO)OC(O[C@H]4CC[C@@]5(C)C(CC[C@]6(C)C5CC=C5C7[C@@H](C)[C@H](C)CC[C@]7(C(=O)O)CC[C@]56C(=O)O)C4(C)C)C3O)C(O)C2O)C(O)C(O)C1O (some centres not stated)
inactive: outcome (HaCat [1]) | max response (KB-3-1) 9.21% | outcome (NIH3T3 [2]) | outcome (HACAT [3]) inactive [at 9.27 µM] | outcome (NIH3T3 [4]) inactive [at 9.27 µM] | activity change, negative = cytotoxicity (C33A) -5.63% [at 11.6 µM] | activity change, negative = cytotoxicity (CAOV3) 10.5% [at 11.6 µM] | activity change, negative = cytotoxicity (CASKI) 1.59% [at 11.6 µM] | activity change, negative = cytotoxicity (Es-2) 1.92% [at 11.6 µM] | activity change, negative = cytotoxicity (HeLa) 9.15% [at 11.6 µM] | activity change, negative = cytotoxicity (Hek293T) -7.85% [at 11.6 µM] | activity change, negative = cytotoxicity (JEG-3) -5.03% [at 11.6 µM] | activity change, negative = cytotoxicity (OV90) 0.765% [at 11.6 µM]

CC1=CC(=O)[C@]2(O[C@@H]3O[C@@H](C)[C@H](O)[C@@H](O)[C@H]3OC(=O)/C=C/c3ccccc3)C=CO[C@@H](O[C@@H]3O[C@H](CO)[C@@H](O)[C@H](O)[C@H]3O)[C@H]12
inactive: outcome (HaCat [1]) | max response (KB-3-1) 8.78% | outcome (NIH3T3 [2]) | Potency (HACAT [3]) | outcome (NIH3T3 [4]) inactive [at 17.4 µM] | Potency (C33A) | Potency (CAOV3) | Potency (CASKI) | Potency (Es-2) | Potency (HeLa) | Potency (Hek293T) | Potency (JEG-3) | Potency (OV90)

O=C(Nc1c(-c2cccs2)nc2ccccn12)c1ccc(Cl)cc1
inactive: outcome (HaCat [1]) | outcome (KB-3-1) | max response (NIH3T3 [2]) -0.375% | Potency (HACAT [3]) | Potency (C33A) | Potency (CAOV3) | Potency (CASKI) | Potency (Es-2) | Potency (HeLa) | Potency (Hek293T) | Potency (JEG-3) | Potency (OV90)

CC1=CC(=O)CC(C)(C)[C@H]1/C=C/C(CO)O[C@@H]1O[C@H](CO)[C@@H](O)[C@H](O)[C@H]1O (some centres not stated)
inactive: outcome (HaCat [1]) | outcome (KB-3-1) | max response (NIH3T3 [2]) -2.41% | Potency (HACAT [3]) | Potency (C33A) | Potency (CAOV3) | Potency (CASKI) | Potency (Es-2) | Potency (HeLa) | Potency (Hek293T) | Potency (JEG-3) | Potency (OV90)

CO/N=C(/C(=O)N[C@@H]1C(=O)N2C(C(=O)O)=C(Cn3ccc(=N)n3CCO)CS[C@H]12)c1csc(N)n1
inactive: outcome (HaCat [1]) | max response (KB-3-1) -6.11% | outcome (NIH3T3 [2]) | Potency (HACAT [3]) | outcome (NIH3T3 [4]) | Potency (C33A) | Potency (CASKI) | Potency (Es-2) | Potency (HeLa) | Potency (Hek293T) | Potency (JEG-3) | Potency (OV90)

C=C(C(=O)O)C1CCC2(C)CCCC(C)(O)C2C1 (configuration not stated)
inactive: outcome (HaCat [1]) | outcome (KB-3-1) | outcome (NIH3T3 [2]) | Potency (HACAT [3]) | outcome (NIH3T3 [4]) | Potency (C33A) | Potency (CAOV3) | Potency (CASKI) | Potency (Es-2) | Potency (HeLa) | Potency (Hek293T) | Potency (JEG-3) | Potency (OV90)

NC(=O)[C@H]1CCS[C@@H]2C[C@]3(CCCN3C(=O)Cc3ccc(NC(=O)COc4ccc(Cl)cc4Cl)cc3)C(=O)N12
inactive: max response (HaCat [1]) -24.7% | Potency (C33A) | Potency (CAOV3) | Potency (Es-2) | Potency (OV90)
active: Potency (HaCat [1]) 18.6 µM | Potency (NIH3T3 [2]) 11.7 µM | Potency (HeLa) 31.6 µM

COc1cc2ncnc(Nc3cccc(Cl)c3F)c2cc1OC(=O)N1CCN(C)C[C@H]1C
inactive: max response (HaCat [1]) -86.6% | outcome (KB-3-1) | max response (NIH3T3 [2]) -86.1%

OCC1OC(Oc2cc(O)cc(/C=C/c3ccc(O)cc3)c2)C(O)C(O)C1O (configuration not stated)
inactive: outcome (HaCat [1]) | max response (KB-3-1) 5.61% | max response (NIH3T3 [2]) -0.337% | Potency (HACAT [3]) | Potency (C33A) | Potency (CAOV3) | Potency (CASKI) | Potency (Es-2) | Potency (HeLa) | Potency (Hek293T) | Potency (JEG-3) | Potency (OV90)

CC12CCC(OC3OC(CO)C(O)C(OC4OC(CO)C(O)C(O)C4O)C3O)CC1=CCC1C2CCC2(C)/C(=C3/COC(=O)C3)CCC12O (configuration not stated)
inactive: outcome (HaCat [1]) | max response (KB-3-1) -7.93% | max response (NIH3T3 [2]) -3.87% | Potency (HACAT [3]) | Potency (C33A) | Potency (CAOV3) | Potency (CASKI) | Potency (Es-2) | Potency (HeLa) | Potency (Hek293T) | Potency (JEG-3) | Potency (OV90)

CC(=O)O[C@H]1CC[C@@]2(C)C(CC[C@@H](C)[C@]23Cc2c(O)cc4c(c2O3)CN([C@@H](CCC(=O)O)C(=O)O)C4=O)C1(C)C (some centres not stated)
inactive: outcome (HaCat [1]) | outcome (KB-3-1) | max response (NIH3T3 [2]) 2.49% | Potency (HACAT [3]) | Potency (C33A) | Potency (CAOV3) | Potency (CASKI) | Potency (Es-2) | Potency (HeLa) | Potency (Hek293T) | Potency (JEG-3) | Potency (OV90)

CC(=O)O[C@@H]1[C@H](O[C@@H]2O[C@@H](CO)[C@H](O)[C@H]2O)[C@@H](O[C@@H]2O[C@@H](C)[C@H](O[C@@H]3OC[C@@H](O)[C@H](O)[C@H]3O)[C@@H](O)[C@H]2O)[C@H](OC(=O)[C@]23CCC(C)(C)C[C@H]2C2=CCC4[C@@]5(C)CC[C@H](O[C@@H]6O[C@H](C(=O)O)[C@@H](O)[C@H](O)[C@H]6O[C@@H]6O[C@H](CO)[C@H](O)[C@H](O)[C@H]6O)[C@@](C)(C=O)C5CC[C@@]4(C)[C@]2(C)CC3)O[C@@H]1C (some centres not stated)
inactive: outcome (HaCat [1]) | max response (KB-3-1) 5.7% | max response (NIH3T3 [2]) 4.82% | outcome (HACAT [3]) inactive [at 9.27 µM] | activity change, negative = cytotoxicity (C33A) 4.84% [at 6.55 µM] | activity change, negative = cytotoxicity (CASKI) 4.57% [at 6.55 µM] | activity change, negative = cytotoxicity (Es-2) 4.09% [at 6.55 µM] | activity change, negative = cytotoxicity (HeLa) 11.1% [at 6.55 µM] | activity change, negative = cytotoxicity (Hek293T) 2.65% [at 6.55 µM] | activity change, negative = cytotoxicity (JEG-3) 11.6% [at 6.55 µM] | activity change, negative = cytotoxicity (OV90) 12.8% [at 6.55 µM]
